Reference: PubChem BioAssay (NCI)
Compounds without any hit were thinned out: in the full panel of roughly 83,000, 20% have a hit.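 Values shown are percent growth following 48 h exposure of cells in 96-well plates to a single concentration of compound; below 10 was considered active.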 Calls of active or inactive are those of the source.

test system: NCI-H460 lung; test: NCI-60 one-dose screen, 48 h (100 = growth as untreated, 0 = no growth, -100 = all killed); details: 10 µM unless noted
Description: Growth inhibition of the NCI-H460 human Non-Small Cell Lung tumor cell line is measured as a screen for anti-cancer activity. Cells are grown in 96 well plates and exposed to the test compound for 48 hours. Compounds are tested at a single concentration, which is 10^-5 M for most compounds. The reported endpoint is percent growth (GI% or GIPRCNT), where numbers from 0 - 100% represent growth inhibition, and numbers from -100% - 0 represent cell death. For example, a value of 40 represents 60% growth inhibition. A value of 0 means no net growth occurred over the course of the experiment. A value of -40 indicates 40% of cells at the beginning of the experiment died by the end of the experiment. A value of -100 means all cells are dead at the end of the experiment.
NCI-60 Human Tumor Cell Lines Screen was performed using the standard one-dose NCI protocol, which is described in more detail at https://dtp.cancer.gov/discovery_development/nci-60/default.htm.
Compounds with GIPRCNT values below 10 were considered active. Activity score was based on GIPRCNT using the following formula: […]
Score is 0 for GIPRCNT values of 100 or above, 50 for GIPRCNT values of 0, and 100 for GIPRCNT values of -100.

**Q.** CN1CCN(Cc2ccc(NC(=O)c3cncc(C#Cc4[nH]nc5ncncc45)c3)cc2C(F)(F)F)CC1 was tested. Which growth did it give?
**A.** Its growth is 64.3% (inactive).

**Q.** For CC(C)c1nn(-c2ccccc2)c(N2CCCCC2)c1/C=N/NC(N)=S, which growth is on record?
**A.** Its growth is 96.5% (inactive).

**Q.** With CC1OC(O[C@@H]2C(O)C(CO)OC(O[C@H]3COC(O[C@H]4CC[C@]5(C)[C@H]6CC[C@]78OC[C@@]9(CC[C@](C)(C=O)C[C@H]97)[C@H](O)C[C@@]8(C)[C@]6(C)CC[C@H]5C4(C)C)[C@@H](OC4OC(CO)[C@@H](O)[C@@H](O)[C@@H]4O)[C@@H]3O)[C@H]2OC2OC[C@@H](O)[C@@H](O)[C@@H]2O)[C@@H](O)[C@@H](O)[C@H]1O (stereo not given in full) as the compound, how does the growth read?
**A.** The growth was 74.1% (inactive).

**Q.** With CCOP(=O)(OCC)OC[C@]12CCC(C)(C)C[C@H]1C1=CC[C@@H]3[C@@]4(C)C/C(=C\c5cccnc5)[C@H](OP(=O)(OCC)OCC)C(C)(C)[C@@H]4CC[C@@]3(C)[C@]1(C)CC2 as the compound, how does the growth read?
**A.** Its growth is 10.8% (inactive).

**Q.** How did the growth turn out when Nc1c(C(=O)c2ccccc2)sc2nc(-c3cnccn3)cc(-c3cccs3)c12 was run?
**A.** The growth was 103% (inactive).

**Q.** For O=C1Nc2ccc(Cl)cc2/C1=C/c1ccc(OCc2ccc(F)cc2)cc1, which growth is on record?
**A.** Its growth is 97.7% (inactive).

**Q.** For C(=C(\C1=NCCN1)n1cnc2ccccc21)/c1ccc2ccccc2c1, which growth is on record?
**A.** The growth was 86.5% (inactive).

**Q.** For CCCCSc1nnc(-c2ccc(-c3ccc(Cl)cc3)nc2C)o1, which growth is on record?
**A.** The growth was 101% (inactive).

**Q.** Which growth does the source give for C=C(C)C(=O)O[C@H]1C[C@@]2(C)OC(=CC2=O)/C(C)=C\[C@H]2OC(=O)C(=C)[C@H]12 here?
**A.** The growth was 13.3% (inactive).

**Q.** For O=C1c2c(c3c4cc(Br)ccc4[nH]c3c3ccc4ccccc4c23)C(=O)N1CCN1CCCCC1, which growth is on record?
**A.** Its growth is -67.7% (active).

**Q.** With Cc1cc(NS(=O)(=O)c2ccc(-c3cnc(C4CC4)o3)cc2)ccc1I as the compound, how does the growth read?
**A.** The growth was 22.2% (inactive).

**Q.** COc1cc(/C=N/n2cnc3oc(-c4ccccc4)cc3c2=N)cc(CN2CCCCC2)c1O was tested. Which growth did it give?
**A.** Its growth is -72.7% (active).

**Q.** For CCOc1ccc2nc(NC(=O)Nc3ccccc3C)sc2c1, which growth is on record?
**A.** Its growth is 42.4% (inactive).

**Q.** Which growth does the source give for O=C1C[C@@H](c2ccccc2)Oc2c(Cc3ccccc3O)c(O)c(Cc3cc(Cc4cc(Cc5ccccc5O)ccc4O)ccc3O)c(O)c21 here?
**A.** Its growth is 104% (inactive).

**Q.** Which growth does the source give for C/C(=C(/c1ccc(O)cc1)c1ccc(OCCN2CCCC2)cc1)c1ccc(Cl)cc1 here?
**A.** The growth was -1.6% (active).

**Q.** How did the growth turn out when CS(=O)(=O)c1nccc(-c2c(-c3ccc(F)c(OCCc4ccc(F)cc4)c3)nc3sccn23)n1 was run?
**A.** The growth was -56% (active).

**Q.** COc1cc(OC)c(S(N)(=O)=O)cc1C(=O)/C=C/c1ccccc1 was tested. Which growth did it give?
**A.** Its growth is 3.32% (active).

**Q.** For COc1ccc(C(=O)c2c(N)c(C#N)cn2-c2cccc(OC)c2)cc1, which growth is on record?
**A.** The growth was 27.8% (inactive).

**Q.** O=C(NNc1nc2cc(F)c(F)cc2n2cccc12)c1ncccn1 was tested. Which growth did it give?
**A.** The growth was 10.6% (inactive).

**Q.** COc1cc2cc(Oc3ccc(NC(=O)Nc4cccc(C(F)(F)F)c4)cc3)c(C)nc2cc1OCCN(C)C was tested. Which growth did it give?
**A.** Its growth is 99.9% (inactive).

**Q.** With CC(=O)Nc1ccc(C)c(Nc2cc(-c3ccc(-n4cccn4)cc3)[nH]n2)c1 as the compound, how does the growth read?
**A.** The growth was 27.6% (inactive).

**Q.** How did the growth turn out when CCc1ccc(NC(=O)N[C@@H](Cc2cccc(F)c2)C(=O)N[C@@H]2C(=O)N3CCC[C@H]3C(=O)N3CCCC[C@H]3C(=O)N[C@@H](CO)C(=O)N3C[C@H](C)C[C@H]3C(=O)O[C@H]2C)c(F)c1 was run?
**A.** The growth was 14.4% (inactive).

**Q.** How did the growth turn out when COc1cc2c3c(n(CCCN4CCCC4)c(=O)c2cc1OC)-c1cc2c(cc1C3=O)OCO2 was run?
**A.** The growth was -78.6% (active).

**Q.** With COc1ccc([C@H]2[C@H](O)C(=O)N2c2cc(OC)c(OC)c(OC)c2)cc1 as the compound, how does the growth read?
**A.** The growth was 3.39% (active).

**Q.** For O=C1Nc2cc(OC(F)(F)F)ccc2Oc2ccc(-c3ccnc(N4CC[C@H](O)C4)c3)cc21, which growth is on record?
**A.** The growth was -47.1% (active).

**Q.** COc1ccc(NC(=O)[C@H](C)NC(=O)OC(C)(C)C)cc1C(=O)Nc1cccc(-c2cc(=O)c3c(OC)c(OC)c(OC)cc3o2)c1 was tested. Which growth did it give?
**A.** Its growth is -21.4% (active).

**Q.** How did the growth turn out when NCCN1CCN(c2nc(-c3ccccc3)nc3nc(-c4ccccc4)oc23)CC1 was run?
**A.** Its growth is -67.7% (active).

**Q.** How did the growth turn out when COc1ccc2c(ccn2C(=O)N2c3ccccc3Sc3ccccc32)c1 was run?
**A.** The growth was 14.2% (inactive).

**Q.** How did the growth turn out when O=c1cc(-c2ccccc2)nc2sc(-c3c[nH]c4ccc(Br)cc34)nn12 was run?
**A.** The growth was 106% (inactive).

**Q.** For Cc1ccc(-c2cc(-c3ccc(N(C)C)cc3)n3c(n2)nc2ccccc23)cc1, which growth is on record?
**A.** Its growth is 61.7% (inactive).

**Q.** For Clc1ccccc1/C=C/c1nn2c(-c3ccncc3)nnc2s1, which growth is on record?
**A.** The growth was 102% (inactive).

**Q.** With Cc1cn(-c2cc(NC(=O)c3cncc(C#Cc4cnc5ccc(O[C@H]6CCOC6)nn45)c3)cc(C(F)(F)F)c2)cn1 as the compound, how does the growth read?
**A.** The growth was 99.9% (inactive).

**Q.** How did the growth turn out when CC[C@@](C)(NC(=O)C(C)(C)NC(=O)[C@@H](NC(=O)[C@@H]1CCCN1C(=O)C(C)(C)NC(=O)[C@H](CC(C)C)NC(=O)CNC(=O)C(C)(C)NC(=O)[C@@H](NC(=O)C(C)(C)NC(=O)[C@H](CCC(N)=O)NC(=O)[C@H](C)NC(=O)C(C)(C)NC(=O)[C@H](C)NC(=O)C(C)(C)NC(=O)[C@@H]1CCCN1C(=O)C(C)(C)NC(C)=O)C(C)C)C(C)C)C(=O)N[C@@H](CCC(N)=O)C(=O)N[C@@H](CCC(N)=O)C(=O)N[C@H](CO)Cc1ccccc1 was run?
**A.** The growth was 39.4% [4.25 µM] (inactive).

**Q.** Cc1nn(-c2ccccc2)cc1/C=N/Nc1nc(Nc2ccccc2)nc(Nc2ccc(S(N)(=O)=O)cc2)n1 was tested. Which growth did it give?
**A.** Its growth is -35.9% (active).

**Q.** CCOC(=O)Nc1cccc(-n2cnc3cc(-c4ccc(O)cc4)ccc32)c1 was tested. Which growth did it give?
**A.** Its growth is 4.77% (active).

**Q.** Which growth does the source give for Cc1nn(-c2ccccc2)c2nc(CCl)[nH]c(=O)c12 here?
**A.** Its growth is 102% (inactive).

**Q.** Which growth does the source give for CCCCCCCCCC[C@@H](C)[C@@H]1CC(=O)N[C@H]([C@@H](C)O)C(=O)N[C@@H](C)C(=O)N[C@H](C)C(=O)N[C@@H](CCC(N)=O)C(=O)N[C@H](Cc2ccc(O)cc2)C(=O)N[C@@H](C(C)CC)C(=O)O1 (stereo not given in full) here?
**A.** Its growth is 63.6% (inactive).

**Q.** Which growth does the source give for Cc1ccc(NC(=O)N[C@@H](Cc2cc(F)cc(F)c2)C(=O)NC2C(=O)N3CCC[C@H]3C(=O)N3CCCC[C@H]3C(=O)N[C@@H](C)C(=O)N3C[C@H](C)C[C@H]3C(=O)O[C@H]2C)c(F)c1 (stereo not given in full) here?
**A.** The growth was 15.3% (inactive).

**Q.** For Nc1nc(N)c2c(n1)NC(c1ccc(Cl)cc1)CC(c1ccc(Nc3nc(NCCO)nc(Nc4ccc(Cl)cc4)n3)cc1)=N2 (stereo not given), which growth is on record?
**A.** Its growth is -57.2% (active).

**Q.** Oc1ccc(CSc2nnc(-c3ccccc3)n2-c2ccccc2)c2cccnc12 was tested. Which growth did it give?
**A.** The growth was 1.36% (active).
